D1 antag = Antagonist of Human D 1 Dopamine Receptor: qHTS. D(1A) dopamine receptor (Homo sapiens), P21728. HEK293 TREx D1 cells, calcium flux, dopamine EC80; stronger effect = lower value. activity change, negative = inhibition, % at 10 µM. actives 3.2% (n = 360,000). AID 504652, 2011; in the data active means activity change below about -30%; further: on the % scale 0 is the no-effect control and ±100 the full control effect
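Tetracycline-induced HEK293 Trex D1 cells, force-coupled to calcium, dye-loaded; compounds added and read 180 s, then EC80 dopamine added and calcium flux tracked kinetically another 180 s.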
TRHR PAM = qHTS for Small Molecule Agonists and Allosteric Enhancers of Human TRH Receptor: Primary Screen for Enhancers. Thyrotropin-releasing hormone receptor (Homo sapiens), P34981. TRHR cells, fluo-8 calcium fluorescence, EC20 TRH enhancement. enhancement, % at 2 µM. actives 0.66% (n = 360,000). AID 493056, 2011; in the data active means enhancement above about 30%; further: 0% is about no effect
Target sequence (P34981 whole entry, looked up): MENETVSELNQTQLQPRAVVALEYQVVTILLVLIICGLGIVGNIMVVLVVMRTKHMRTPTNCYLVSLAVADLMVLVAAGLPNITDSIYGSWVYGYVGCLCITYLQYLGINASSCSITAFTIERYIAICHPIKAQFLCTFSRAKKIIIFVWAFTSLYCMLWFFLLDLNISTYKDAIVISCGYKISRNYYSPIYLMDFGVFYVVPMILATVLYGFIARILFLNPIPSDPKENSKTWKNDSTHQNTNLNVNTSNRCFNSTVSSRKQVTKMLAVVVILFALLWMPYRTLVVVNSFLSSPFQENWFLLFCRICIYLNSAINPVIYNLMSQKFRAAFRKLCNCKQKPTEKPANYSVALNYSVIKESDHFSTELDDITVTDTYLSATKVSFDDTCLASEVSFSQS
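Enhancer read-out: after compound pinning and an initial kinetic agonist-mode read, an EC20 of TRH (10 nM final) was injected and fluo-8 calcium signal (Ex 480/Em 530) followed at 1 s/cycle for 100 cycles in TRHR-expressing cells.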
D1 agonist = Allosteric Agonists of the Human D1 Dopamine Receptor: qHTS | D(1A) dopamine receptor (Homo sapiens), P21728 | HEK293 T-REx D1 cells, calcium flux, agonist mode | activation, % at 2 µM | actives 1% (n = 360,000); further: 0% is about no effect
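Tetracycline-induced HEK293 TREx D1 cells, force-coupled to calcium signalling, were dye-loaded with a no-wash calcium kit. Compound was pin-added after a 10 s baseline. Fluorescence was read kinetically at 1 cycle/s for 180 s, with calcium rises flagged as agonism.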
TRHR agonist = qHTS for Small Molecule Agonists and Allosteric Enhancers of Human TRH Receptor: Primary Screen for Agonists. TRHR cells, calcium flux fluo-8, FDSS agonist mode. Thyrotropin-releasing hormone receptor (Homo sapiens), P34981. activation, % at 2 µM. actives 0.18% (n = 360,000); further: 0% is about no effect
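Steps: seed TRHR cells overnight; add fluo-8 no-wash Ca dye, RT 30 min–1.5 h; record 10 s baseline; pin-transfer compounds; monitor fluorescence 1 cycle/s for the agonist window. Calcium increases flag candidate agonists.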
D1 PAM = Potentiators of Human D1 Dopamine Receptor: qHTS; D(1A) dopamine receptor (Homo sapiens), P21728; HEK293 TREx D1 cells, calcium flux, dopamine EC20 potentiation; potentiation, % at 10 µM; actives 0.036% (n = 360,000); in the data active means potentiation above about 30%; further: 0% is about no effect
The depositor's hits bear a star; . = no result given. An excerpt weighted towards active compounds, which were near 4.7% of everything screened. Unless noted, no stated cut-off is given here; in the data, active means activation above about 30%; inactive means the rest.

SMILES	D1 antag	TRHR PAM	D1 agonist	TRHR agonist	D1 PAM
COc1ccc2[nH]c3c(N4CCc5ccccc5C4)ncnc3c2c1	-32*	-4	8	0	-7
CCCc1nc2ccccc2n1CCc1ccccc1	-24	0	-1	-1	-5
CCOc1ccc(-c2nonc2NC(=O)COc2ccc(C)c(C)c2)cc1OCC	-25	8	3	0	-1
CSC1=NSC2=NC(=O)/C(=C/c3coc4ccc(O)cc4c3=O)C(=N)N12	1	12	168*	68*	3
NS(=O)(=O)c1ccc(NC(=S)NCc2ccc(F)cc2)cc1	5	-8	1	1	-1
CN1C(=O)c2ccccc2Sc2ccc(NC(=O)NCc3ccc(Cl)cc3)cc21	2	3	-1	0	-2
COc1ccc(OC)c(Nc2sc(C(=O)c3ccccc3)c(N)c2S(=O)(=O)c2ccccc2)c1	-25	-1	58*	2	-1
CCOc1cc(/C=C2\N=C(SC(C)C(N)=O)N(c3ccc(OC(F)F)cc3)C2=O)ccc1O (stereo not drawn)	14	19	47*	32*	-6
O=C(Nc1nccc(-c2cccs2)n1)c1ccccc1Cl	-38*	14	-2	-1	-4
CC(CC(=O)N1CCN(c2ccccc2)CC1)S(=O)(=O)c1ccc2c(c1)NC(=O)CO2 (stereo not drawn)	-48*	1	7	0	-2
CCOc1ccc(/C=N/NC(=O)c2nnn(-c3nonc3N)c2-c2cccs2)cc1	64	4	165*	1	10
CCN(CC)C(=O)c1nn(-c2ccc(OC)cc2)c(=O)c2c(N)scc12	-12	-3	2	-1	-4
Cc1nn(C)c2c1c(-c1ccccc1)cc(=O)n2Cc1c(F)cccc1Cl	8	1	3	1	2
CCOc1ccc(C(=O)Nc2ccc(N3CCN(C(C)=O)CC3)cc2)cc1[N+](=O)[O-]	-13	-9	0	1	-6
CCOC(=O)c1ccc(CN(Cc2ccc(F)cc2)S(=O)(=O)c2cc(C(=O)Nc3ccccc3CC)ccc2F)cc1	6	0	12	2	-2
O=C(c1ccco1)N1CCN(S(=O)(=O)Cc2ccccc2Cl)CC1	.	-2	2	0	4
Nc1cccc(-c2cn3cccnc3n2)c1	-30*	-4	4	0	5
CCOC(=O)C1CCC(CN(Cc2c(Cl)cccc2Cl)S(=O)(=O)c2ccc(F)cc2)CC1 (stereo not drawn)	-38*	4	9	2	-1
O=C(Nc1ccccc1C(F)(F)F)C1(S(=O)(=O)c2ccc(Cl)cc2)CC1	-13	-6	0	-1	2
Cc1cccc2nc(-c3ccccn3)c(Nc3ccc(F)cc3)n12	10	1	1	-1	1
CC(Sc1nnc(N)s1)C(=O)Nc1ccc2c(c1)OCO2 (stereo not drawn)	-3	-2	0	0	-4
O=C(CSc1ncnc2ccccc12)N1CCCC1	-74*	26	0	1	-4
COc1ccccc1OCCn1ccnc1	11	-1	1	1	6
Cn1cc(-c2cc3n(n2)CCC(=O)N3CC(=O)O)c2ccccc21	-24	43*	1	0	0
CCCCCOc1ccc(/C=C/C(=O)Nc2sc(C)c(C)c2C(=O)OCC)cc1OC	9	2	-2	1	2
SMILES	D1 antag	TRHR PAM	D1 agonist	TRHR agonist	D1 PAM
CCOc1ccc(S(=O)(=O)NCCC(=O)NCCOc2ccccc2)cc1	-9	1	0	0	1
CCc1nc2ccccc2n1CC(=O)N1CCN(S(=O)(=O)c2cccc(C(F)(F)F)c2)CC1	-7	-15	-1	1	-6
CC(C)(C)NNC(=S)Nc1cccc(C(F)(F)F)c1	-6	32*	1	0	1
Cc1ccc2oc(C(=O)N(C)Cc3ccc(C)o3)c(C)c2c1	2	-3	1	0	-6
Clc1ccc(-c2csc(=Nc3cccnc3)n2CCCn2ccnc2)cc1Cl	13	-9	6	-1	-5
Cc1cc(C)cc(C(=O)OCC(=O)N2CCCC2)c1	3	-7	-1	1	4
O=C(Nc1cccc2ccccc12)N1CCCN(c2c(Cl)cncc2Cl)CC1	8	-6	0	0	-1
O=C(C(=O)N1CCN(c2ccccc2F)CC1)c1c[nH]c2ccccc12	-83*	9	4	0	-3
Clc1ccc(CSc2nnc(-c3c[nH]c4ccccc34)o2)cc1	-6	5	3	0	-7
CN(C(=O)COC(=O)c1ccccc1Nc1ccccc1)C1CCS(=O)(=O)C1 (stereo not drawn)	-17	-3	0	-1	7
N#Cc1cccc(Nc2ncnc3c2cnn3-c2cccc(Cl)c2)c1	-49*	-4	1	0	-4
CCn1c(SCC(=O)N/N=C/C=C\c2ccco2)nc2ccccc21	-35*	-7	3	0	-6
Cc1cccc(C)c1OCCN1C(=O)NC(C)(c2ccccc2)C1=O (stereo not drawn)	1	40*	5	1	0
Cc1cc(C(=O)NCc2ccccc2Cl)c2ccccc2n1	-63*	6	7	-1	-10
COC(=O)c1sccc1NC(=O)C1CC1	-76*	13	0	0	-2
CCSc1oc(-c2ccccc2)nc1S(=O)(=O)c1ccccc1	11	8	2	-1	10
CCN1CCN(c2nc3c(C)cccn3c(=O)c2/C=C(\C#N)C(=O)NCCOC)CC1	-1	-5	15	30*	-8
CC1=C(C(=O)OC(C)C)C(c2ccncc2)n2ncnc2N1 (stereo not drawn)	-12	9	2	0	-2
COC(=O)c1ccc(NC(=O)COc2ccc([N+](=O)[O-])cc2)cc1	-35*	11	18	-1	-4

Source: PubChem
